Screening data: PubChem BioAssay, National Center for Advancing Translational Sciences (NCATS)
In the library only some 0.71% were active in any assay of this set; here they are far more common.
FBPA coupling cs – inhibits coupling enzyme system, counter-screen for aldolase hits; coupling enzyme system counterscreen, AmpLite Red fluorescence; activity change, negative = inhibition, % at 58.2 µM, hits read low; 0.67% of 290,000 active; in the data active = activity change below about -30%
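Compounds tested against the coupling enzymes alone at 57.5 uM final; readout was AmpLite Red fluorescence (525/598 nm) after 20 min at RT.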
PI4K2A block – inhibitors of human PI4K2A | activity change, negative = inhibition, % at 76.9 µM | Q9BTU6 | 0.13% of 420,000 active | AID 1346378 | purified PI4K2A, ADP-Glo luminescence, 1 h; stronger effect = lower value; in the data active = activity change below about -50%; inconclusive = mostly about -30% to -49%;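 also: -100% = wells without enzyme as full effect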
Target sequence (Q9BTU6 whole entry, looked up): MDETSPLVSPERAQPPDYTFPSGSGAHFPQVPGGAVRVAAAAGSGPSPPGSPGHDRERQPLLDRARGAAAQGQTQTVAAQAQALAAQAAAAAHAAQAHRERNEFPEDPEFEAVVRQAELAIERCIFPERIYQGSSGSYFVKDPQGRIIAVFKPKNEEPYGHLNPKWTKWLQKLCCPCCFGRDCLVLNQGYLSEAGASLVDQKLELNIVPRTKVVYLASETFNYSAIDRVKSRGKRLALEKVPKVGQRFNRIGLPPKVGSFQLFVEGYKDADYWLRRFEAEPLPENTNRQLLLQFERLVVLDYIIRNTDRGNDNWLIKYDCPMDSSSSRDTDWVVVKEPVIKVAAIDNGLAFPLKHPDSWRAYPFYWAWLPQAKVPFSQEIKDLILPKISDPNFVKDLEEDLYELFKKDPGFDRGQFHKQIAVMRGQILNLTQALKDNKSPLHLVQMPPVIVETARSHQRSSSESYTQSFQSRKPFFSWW
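In this quantitative HTS, ADP production by PI4K2A was quantified luminescently after 1 h at ambient temperature; 100 microM adenosine served as plate-quality control.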
USP1-UAF1 inh – USP1/UAF1 (human) deubiquitinase inhibition; recombinant USP1/UAF1, Ub-Rhodamine cleavage fluorescence; Potency, µM (series often up to 57.1 µM), for the others: at the top dose activity change, negative = inhibition, most hits filed as inhibitors; 0.23% of 390,000 active; also: potency is read from the fitted curve at half-maximal effect; nearly all actives have a fitted effect of over 60% in size
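1 nM enzyme complex + cpd, 15 min RT; start with Ub-Rho 150nM final; kinetic fluorescence ex 480/em 540, 6 reads q60 s. Buffer 50mM HEPES pH 7.8, 0.5mM EDTA, 0.1 mg/ml BSA, 1mM TCEP, 0.01% Tween-20.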
USP2a block – USP2a (human) protease inhibition. O75604. USP2 core, Ub-CHOP2 coupled fluorogenic reporter, 485/531. Potency, µM (doses to about 38.3 µM), for inactives: top-dose activity change, negative = inhibition, usual class: inhibitors. 0.01% of 330,000 active;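 also: potency is read from the fitted curve at half-maximal effect; plate controls were DMSO wells for no effect and full inhibition by NEM control for full effect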
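Deubiquitinase activity read as fluorescence (485/531 nm) after Ub-CHOP2 cleavage activates the enterokinase reporter on its substrate; USP2 core 10nM, Ub-CHOP2 and substrate 25nM each, 30min compound preincubation then 60min RT; data normalized to NEM, curves fitted.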
Eya2 inh – Eya2 (human) phosphatase inhibition. O00167. recombinant Eya2, OMFP fluorescence dephosphorylation (OMFP is methylfluorescein phosphate). 0.006% of 330,000 active. Potency, µM (highest dose often 76.9 µM), for the others: top-dose activity, negative = inhibition, usual class: inhibitors; also: potency is read from the fitted curve at half-maximal effect
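Eya2 protein (added as 0.2 uM solution) was preincubated with compound for 10 min at ambient temperature in 50 mM HEPES pH 7.5, 50 mM NaCl, 5 uM MgCl2, 0.05% BSA, 1 mM DTT. OMFP (added at 50 uM) then reacted 10 min; fluorescence read at 485/525 nm.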
GALK inh – blocks human galactokinase activity. Potency, µM (top dose mostly 57.5 µM), for the others: at the highest dose activity change, negative = inhibition, actives largely listed as inhibitors. Purified GALK, Kinase-Glo residual ATP luminescence. AID 1868. 0.007% of 270,000 active; also: potency is read from the fitted curve at half-maximal effect
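Compounds were pin-transferred into ATP buffer (35 uM final), then GALK plus galactose (5 nM, 100 uM final) was added. After 1 h at room temperature, Kinase-Glo Plus was added and luminescence read after 10 min.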
Starred values were filed as active, the others as inactive; ? = inconclusive; · = no result given. Unless noted, calls follow the shape of the dose curve; as a rule, active = well fitted curve in the direction sought with a large enough effect; inconclusive = small, poorly fitted or top-dose-only effect, or another doubt; inactive = no such curve, though single readings can be large; an effect the other way counts as inactive or inconclusive. Unless noted, % is scaled to controls: 0 for no effect and ±100 for the full control effect.

SMILES	FBPA coupling cs	PI4K2A block	USP1-UAF1 inh	USP2a block	Eya2 inh	GALK inh
Cc1nccn1CC1CCc2c(c3ccccc3n2C)C1=O (centres undefined)	1.4	-6.5	3.2%	1.6%	5.3%	·
CCc1cc(=O)oc2cc(C)c(CN3CCCC(C)C3)c(O)c12 (centres undefined)	0.0	-50.9*	-7.7%	-25.2%	-25.9%	-0.3%
CO[C@@H]1COC(=O)C/C=C\[C@@H](C)COC(=O)[C@H](COCc2ccccc2)NC(=O)C/C=C\[C@H]1C	-0.6	·	·	·	·	·
C=C1C[C@@]23CC[C@H]4[C@@](C)(CCC[C@@]4(C)C(=O)O)[C@@H]2CC[C@]1(O)C3	·	3.1	·	·	7.4%	·
COC(=O)C1=C(C(=O)OC)[C@@H]2Nc3ccccc3[C@@]23C[C@@H](C(=O)OC)N(S(=O)(=O)c2ccc(C)cc2)C3=N1	2.8	·	·	·	·	·
N#C/C(=C/c1ccc(N2CCCCCC2)o1)c1ccc(F)cc1	·	6.5	?	·	·	·
COc1ccc(NC(=O)Cn2nnc(C(=O)NCc3ccccc3Cl)c2N)cc1Cl	·	1.4	?	·	·	·
CCOC(=O)Cc1csc(NC(=O)c2ccoc2C)n1	2.8	-50.2*	-15.3%	0.1%	-1.8%	7.2%
Cc1ccc(C2CC(=O)N3CN(c4ccc(Br)cc4)CSC3=C2C#N)o1 (centres undefined)	-37.9*	-2.2	-1.9%	-7.9%	3.6%	2.4%
COc1ccc(-c2cn3cc(C(=O)NN)ccc3n2)cc1	-2.4	-71.6*	-6.4%	-0.1%	-4.0%	-1.3%
CCN(CCCNC(=O)c1cc2cc3ccc(OC)cc3nc2s1)c1ccccc1	·	-8.1	-20.9%	-0.9%	0.7%	·
CCc1ccc2[nH]c(=O)c(CN(Cc3ccc(OC)cc3)Cc3nnnn3CCOC)cc2c1	-74.2*	1.5	-9.2%	1.4%	3.7%	2.4%
N#CC1=C2SCN(C3CCCCC3)CN2C(=O)CC1c1c(F)cccc1Cl (centres undefined)	·	-4.7	31.6µM*	·	·	·
COc1cc(OC)c(C2CC(=O)N3CN(c4ccccc4)CSC3=C2C#N)cc1OC (centres undefined)	-23.7	-6.0	-19.7%	0.5%	5.3%	-0.2%
O=S(=O)(N=C1C=CC(=NS(=O)(=O)c2ccccc2)c2ccccc21)c1ccccc1	·	?	28.2µM*	·	·	·
Cn1cnc2c(F)c(Nc3ccc(Br)cc3Cl)c(C(=O)NOCCO)cc21	·	1.9	·	·	·	·
CCOc1ccc(/C=N/Nc2cc(C)nc(N3CCOCC3)n2)cc1	-1.3	4.1	-26.5%	-0.8%	?	1.4%
Cc1ccc2c(c1)c(=O)c1c3n2CCN(C(=O)CCl)C3CC1 (centres undefined)	-42.2*	?	31.6µM*	2.9%	-9.9%	-3.3%
COC(=O)[C@]12C[C@H](CC(=O)NCCCCc3ccccc3)C(=O)N(Cc3cccc4ccccc34)C1=C[C@H](C(C)C)O[C@@H]2C1CC1	·	-0.8	·	·	·	·
C#CCOCCOCCOCCNc1nc(N2CCN(C(=O)CCCCCCCCCCNC(=O)[C@H](CCCCN)n3cc(C)nn3)CC2)nc(N2CCN(C(=O)CCCCCCCCCCNC(=O)[C@H](CCCN=C(N)N)n3cc(C[C@@H](C)CC)nn3)CC2)n1	·	-2.3	?	11.2µM*	22.4µM*	·
COCCn1nnnc1C(C(C)C)N(Cc1ccccc1)Cc1cc2cc(OC)ccc2[nH]c1=O (centres undefined)	-2.6	0.1	-6.6%	-7.3%	-14.2%	-0.9%
O=c1[nH]c2ccccc2nc1/C=C(\O)c1cccs1	0.3	1.4	15.8µM*	?	-1.7%	4.9%
O=C1/C(=C\c2cccs2)Sc2ccc3ccccc3c21	-2.2	1.5	31.6µM*	7.7%	6.2%	1.3%
Cc1[nH]c2ccccc2c1C1(O)C(=O)N(C(C)C)c2ccccc21 (centres undefined)	-25.8	-6.1	-13.4%	0.0%	-11.1%	-3.2%
COc1ccc(-c2cc(C)no2)cc1S(=O)(=O)NCc1ccco1	·	-3.5	?	·	·	·
SMILES	FBPA coupling cs	PI4K2A block	USP1-UAF1 inh	USP2a block	Eya2 inh	GALK inh
O=C1CSC(=S)N1/N=C/c1cc(Br)c(O)c(Br)c1	-1.4	-13.4	17.8µM*	0.8%	?	-21.4%
COC(=O)c1ccc(NC(=O)C(=O)c2cccn2C)cc1	1.4	-81.7*	-11.2%	5.7%	?	13.7%
O=C(/C=C\Nc1ccc2c(c1)OCO2)c1ccccn1	-1.0	-54.6*	-16.2%	1.7%	?	10.5%
Oc1ccc(/C=N/Nc2cc(N3CCCC3)nc(N3CCCC3)n2)cc1	-44.4*	1.4	-26.8%	-5.0%	-4.6%	5.7%
COc1cc2c(cc1OC)-c1cc3ccc4c(c3c[n+]1CC2)OCO4	-44.1*	-21.2	25.1µM*	28.6%	20.3%	·
Cc1ccc(N=Cc2cc3c(cc2[N+](=O)[O-])OCO3)cc1[N+](=O)[O-]	·	-10.2	-10.4%	·	·	·
[O-][n+]1cccc(/C(Cl)=N/OC[C@@H](O)CN2CCCCC2)c1	·	1.9	·	·	·	·
COc1ccc2c(C#N)c3ccccn3c2c1	-36.9*	-7.0	-20.9%	5.2%	-1.0%	-0.7%
Cc1cccc(N/N=C/c2ccc(O)c(O)c2O)c1	-68.5*	7.8	-26.5%	0.3%	3.8%	5.1%
COc1ccc(OC)c(/C=N/NC(=O)CNC(=O)c2cccc3ccccc23)c1	-33.9*	1.6	-24.4%	-1.3%	2.4%	1.7%
Nc1ccc(-c2nc3ccc(N)cc3s2)cc1	-1.2	-15.9	-18.7%	-5.4%	-9.5%	2.6%
COc1cccc(C2CC(=O)N3CN(c4cccc(Cl)c4C)CSC3=C2C#N)c1OC (centres undefined)	-14.3	-4.2	-20.3%	-1.2%	7.7%	4.4%
S=C(Nc1ccc2nc(-c3ccccn3)c(-c3ccccn3)nc2c1)N1CCOCC1	-41.2*	-0.2	-19.9%	18.9%	17.3%	-2.3%
CC(C)(C)NC(=O)COC(=O)c1cc(F)c(F)cc1Cl	-61.3*	9.5	-13.0%	1.0%	-2.5%	-2.2%
CCN(CC)c1ccc2cc(-c3nc(-c4ccccc4F)no3)c(=O)oc2c1	·	0.6	?	·	·	·
CCCCNc1cc(N2CCN(C3CCCCC3)CC2)c2noc3c2c1C(=O)c1ccccc1-3	·	0.1	?	·	·	·
CCOC(=O)C1=C(C)NC(=O)C1CC(=O)Nc1ccccc1 (centres undefined)	-42.5*	·	·	-1.8%	-4.8%	1.6%
CC#CCN1c2ccccc2[C@]23C[C@@H](C(=O)OC)N(S(=O)(=O)c4ccc(C(F)(F)F)cc4)C2=NC(C(=O)OC)=C(C(=O)OC)[C@H]13	-2.0	·	·	·	·	·
CCCCN(CC)c1nc(N)c2c(N)nc(OCC)cc2c1C#N	-48.3*	-14.9	?	-0.7%	2.6%	-3.1%
COc1cccc(Cn2c(=O)c(-c3cc(F)cc(F)c3)nc3cnc(N4CCNCC4)nc32)c1	3.2	·	·	·	·	·
COc1ccc([N+](=O)[O-])cc1/C=N/NC(=O)CNC(=O)C(c1ccccc1)c1ccccc1	-30.1*	-6.2	-22.5%	5.5%	-0.8%	-0.2%
CCOc1ccc2noc3c2c1C(=O)c1ccccc1-3	-45.5*	-4.7	-18.1%	?	?	1.6%
CCN(CC)C(=O)CC[C@H]1CC[C@]2(CCCN(C3CCCCC3)C2)O1	·	-4.4	·	·	·	·
